# Assay results from PubChem BioAssay (NCI).
# About 83,000 compounds went through this panel and 20% of them were active in at least one assay; those are over-represented in the sample as a whole.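 Assay: single dose, 48 h. Readout: percent growth (0 = no net growth; negative = cell death). Active: <10.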 Unmarked numbers belong to inactive results. The source made the active and inactive calls.
# Assays:
# Assay in all cases: NCI-60 one-dose screen, 48 h (100 = growth as untreated, 0 = no growth, -100 = all killed)
# Conditions in all cases: 10 µM unless noted
# NCI-H23 lung = test system: NCI-H23 lung
# NCI-H226 lung = test system: NCI-H226 lung
# NCI-H322M lung = test system: NCI-H322M lung
# HOP-62 NSCLC = test system: HOP-62 NSCLC
# NCI-H460 lung = test system: NCI-H460 lung
# HOP-92 NSCLC = test system: HOP-92 NSCLC
# NCI-H522 lung = test system: NCI-H522 lung
# A549/ATCC NSCLC = test system: A549/ATCC NSCLC
# 786-0 renal = test system: 786-0 renal
# COLO 205 colon = test system: COLO 205 colon
# DU-145 prostate = test system: DU-145 prostate
# K-562 leukemia = test system: K-562 leukemia
# MALME-3M melanoma = test system: MALME-3M melanoma
# MDA-MB-231 breast = test system: MDA-MB-231 breast
# RXF 393 renal = test system: RXF 393 renal
# SF-268 CNS = test system: SF-268 CNS
# SF-295 CNS = test system: SF-295 CNS
# SF-539 CNS = test system: SF-539 CNS
# UACC-257 melanoma = test system: UACC-257 melanoma
# M14 melanoma = test system: M14 melanoma
SMILES,growth (NCI-H23 lung) [%],growth (NCI-H226 lung) [%],growth (NCI-H322M lung) [%],growth (HOP-62 NSCLC) [%],growth (NCI-H460 lung) [%],growth (HOP-92 NSCLC) [%],growth (NCI-H522 lung) [%],growth (A549/ATCC NSCLC) [%],growth (786-0 renal) [%],growth (COLO 205 colon),growth (DU-145 prostate),growth (K-562 leukemia),growth (MALME-3M melanoma),growth (MDA-MB-231 breast),growth (RXF 393 renal),growth (SF-268 CNS) [%],growth (SF-295 CNS) [%],growth (SF-539 CNS),growth (UACC-257 melanoma) [%],growth (M14 melanoma)
Cc1ccc(/C=N/NC(=O)CSc2nc3ccccc3c(=O)n2Cc2ccc(S(N)(=O)=O)cc2)cc1,91.5,84.6,102,85.7,98.5,109,42.5,85.9,99.3,105%,105%,63.3%,97%,89.7%,86.8%,78.2,95,102%,96.4,98.1%
COc1cccc(-c2nc3occn3c2-c2ccnc(NCCNS(=O)(=O)c3ccc(C(F)(F)F)cc3)n2)c1,98.2,75.8,98.9,119,88,95.9,86.6,87.9,79.5,77.7%,96.4%,71.6%,107%,87.2%,90.8%,88.2,99.1,104%,121,102%
O=C(Nc1ccc(NC(=O)c2cc(=O)[nH]c3ccccc23)cc1)Nc1cccc(Cl)c1,87.9,70,80.2,66.2,86.3,81.1,84.6,93.5,98.3,90.1%,105%,83.5%,90%,78.7%,95.3%,65.3,95.3,84.1%,98.2,93%
NC(=NCCCOc1ccc(F)cc1)Nc1ccc(Cl)cc1,46,65.7,60.1,46.6,84.2,60.7,76.5,53,71.4,-69.6% (active),25%,64.7%,54.6%,53.7%,73.6%,49.9,47.5,59.7%,13.4,52.7%
COc1ccc2[nH]c(O)c(/C=c3/cc4c(c(-c5ccc(F)cc5)n3)=Nc3ccccc3-4)c2c1,67.9,76.3,94,95.5,41.5,66.7,68.5,75.8,97.6,96.6%,76.6%,23.5%,114%,32.2%,81.5%,79.3,86.9,89.5%,113,92.3%
COc1ccc(/C=C2\Oc3cc(OCCCCCN4CCCCC4)ccc3C2=O)cc1OC,78.6,83.1,97.9,97.4,59.2,54.4,89.9,88.7,84.4,98.5%,89.6%,-54.6% (active),83.7%,86.7%,76.3%,87.2,98.6,81.1%,87.4,89.1%
COc1ccc(-c2[nH][nH]c(=O)c2-c2nc3ccccc3s2)cc1,105,98,100,104,105,108,96.3,107,100,112%,108%,98.2%,110%,104%,109%,101,107,108%,106,107%
CN[C@@H](C)C(=O)N[C@H]1CCS[C@H]2CC(C)(C)[C@@H](C(=O)N[C@H]3c4ccccc4C[C@H]3OCC#CC#CCO[C@@H]3Cc4ccccc4[C@@H]3NC(=O)[C@H]3N4C(=O)[C@@H](NC(=O)[C@H](C)NC)CCS[C@H]4CC3(C)C)N2C1=O,57.6,129,92.4,66.8,114,79.4,56.9,95.3,99.2,103%,101%,100%,-42.8% (active),-51.2% (active),2.22% (active),124,86.8,-43.6% (active),101,103%
COc1cc(F)c(/C=C/c2cc(/C=C/c3cc(OC)c(OC)cc3F)on2)cc1OC,79.4,56.8,96,107,72.1,88.4,62.3,81.3,87.3,80%,88.2%,63.3%,69.3%,83%,92.8%,86.7,97.7,98%,86.3,80.9%
COc1ccc2[nH]c(=O)c(CN3CCN(c4nccc(-c5ccc(Cl)cc5)n4)CC3)cc2c1,91.2,94.4,85.4,80.1,76.3,101,77,73.9,85.2,95.9%,98.9%,70.4%,92.9%,85%,90.3%,90.5,98.4,89.8%,82.6,102%
Cn1ccnc1C(=O)/C=C/c1ccc(CC(=O)NC2CCCCC2)cc1,61.9,92.8,61,56,26,75,52.1,64.1,71.3,67.9%,6.25% (active),18%,92%,65.1%,73.2%,40.9,77.8,63.7%,84.8,89.8%
COc1cc2nc(-c3ccc(C(F)(F)F)cc3)cc(OCCN3CCCCC3)c2cc1OC,84.7,73.2,73.1,69.7,46.3,68.2,91.2,81,78.7,27.4%,70.9%,53.4%,74.4%,54.1%,62.4%,75.8,77.5,74.4%,36.6,-11.8% (active)
COc1cc2c(-c3cc4c(cc3CNCCc3ccc5c(c3)OCO5)OCO4)cccc2c(OC)c1O,80.5,92.2,84.6,70.9,91.2,66.4,79.1,92.3,90.1,117%,95.8%,20%,103%,69.4%,74.9%,68,92.2,88.4%,96.1,84.4%
O=C(Nc1cccc(C2=NCCN2)c1)c1ccc(-c2ccc(C(=O)Nc3cccc(C4=NCCN4)c3)cc2)cc1,73,84,93.8,113,37.8,90.9,60.5,74.9,86.2,43.9%,39.1%,35.5%,9.06% (active),79.6%,122%,90.2,71.1,97.5%,36.7,77.7%
CNC(=O)c1cncc(Cn2nc(C)c(NC(=O)c3ccc(COc4ccc(C(F)(F)F)cc4C)cc3)c2C)c1,49.3,58.1,88.8,56.9,62,79.2,49.2,55,68.8,66.9%,67%,37%,73.8%,78.2%,83.7%,70.8,40.4,80.7%,18.4,73.3%
